This is a sample that favours compounds with a hit; in the whole collection about 6.1% have one here.
D1 potentiator: Potentiators of Human D1 Dopamine Receptor: qHTS | D(1A) dopamine receptor (Homo sapiens), P21728 | actives 0.036% (n = 360,000) | AID 504651, 2011 | HEK293 TREx D1 cells, calcium flux, dopamine EC20 potentiation | potentiation, % at 10 µM; in the data active = potentiation above about 30%; also: 0% is about no effect
ERG Ets-DNA blk: qHTS for Small Molecule Inhibitors of the ERG Ets/DNA interaction; Transcriptional regulator ERG (Homo sapiens), P11308; fluorescence polarization, His-ERG Ets domain / labelled DNA; Potency, µM (highest dose often 76.9 µM), without a hit: at the top dose FP activity, negative = inhibition, actives largely listed as inhibitors; actives 0.028% (n = 370,000); active = well fitted inhibition curve with a large enough effect in the polarisation, with a control signal flat; the % refers to the polarisation;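 also: polarization taken with two DNA probes labelled with fluorescein and Texas red; potency is read from the fitted curve at half-maximal effect; % of control where 0% means no effect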
Target sequence (P11308 whole entry, looked up, the tested form may be a part): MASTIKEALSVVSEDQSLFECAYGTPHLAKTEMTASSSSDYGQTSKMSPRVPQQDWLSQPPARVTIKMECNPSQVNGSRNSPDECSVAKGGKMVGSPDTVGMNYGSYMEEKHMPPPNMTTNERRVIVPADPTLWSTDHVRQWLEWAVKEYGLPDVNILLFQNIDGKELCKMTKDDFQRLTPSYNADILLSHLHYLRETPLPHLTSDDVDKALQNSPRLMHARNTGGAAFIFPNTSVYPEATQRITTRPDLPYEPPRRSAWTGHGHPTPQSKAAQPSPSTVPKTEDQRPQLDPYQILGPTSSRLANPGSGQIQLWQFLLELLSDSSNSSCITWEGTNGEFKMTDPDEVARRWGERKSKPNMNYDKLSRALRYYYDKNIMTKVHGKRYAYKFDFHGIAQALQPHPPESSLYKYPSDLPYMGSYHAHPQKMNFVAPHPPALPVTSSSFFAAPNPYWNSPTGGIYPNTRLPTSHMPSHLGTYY
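His-tagged ERG Ets domain (1 uM in the protein solution; 300mM KCl, 50mM Tris-HCl, 1mM EDTA, 1mM DTT, pH 7.5) received compound, then a probe mix of 5 nM fluorescein-DNA and 100nM Texas-615-DNA. Fluorescence polarization was read for both dyes.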
D1 antagonist: Antagonist of Human D 1 Dopamine Receptor: qHTS; HEK293 TREx D1 cells, calcium flux, dopamine EC80; active compounds read low; activity change, negative = inhibition, % at 10 µM; actives 3.2% (n = 360,000); AID 504652, 2011; in the data active = activity change below about -30%; also: % is scaled to controls: 0 for no effect and ±100 for the full control effect
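Tetracycline-induced HEK293 Trex D1 cells, force-coupled to calcium, dye-loaded; compounds added and read 180 s, then EC80 dopamine added and calcium flux tracked kinetically another 180 s.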
D3 antag: qHTS of D3 Dopamine Receptor Antagonist: qHTS; D(3) dopamine receptor (Homo sapiens), P35462; D3R cells, DiscoveRx beta-arrestin luminescence, antagonist mode; active compounds read low; max response, negative = inhibition, %; actives 2.5% (n = 360,000); in the data active = max response below about -50%; also: % is scaled to controls: 0 for no effect and ±100 for the full control effect
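Cells plated overnight at 1500 cells/well, then exposed to library compounds with dopamine controls for 90 minutes at 37 degrees C. DiscoveRx reagent added for 30–60 minutes at room temperature; luminescence read, quantitative HTS format.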
D1 ag: Allosteric Agonists of the Human D1 Dopamine Receptor: qHTS | D(1A) dopamine receptor (Homo sapiens), P21728 | HEK293 T-REx D1 cells, calcium flux, agonist mode | activation, % at 2 µM | actives 1% (n = 360,000); in the data active = activation above about 30%; also: 0% is about no effect
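Agonism was scored from calcium flux recorded over 180 s (1 read/s) after pintool compound addition, following a 10-cycle baseline. Cells were inducible force-coupled HEK293 TREx D1, plated overnight at 30 C and loaded with no-wash calcium dye.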
DRD3 agonist: qHTS of D3 Dopamine Receptor Agonist: qHTS; D(3) dopamine receptor (Homo sapiens), P35462; D3R DiscoveRx beta-arrestin cells, luminescence, 90 min; max activation, %; actives 0.58% (n = 410,000); AID 652048, 2013; in the data active = max activation above about 30%; also: 0% is about no effect
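Agonist mode: compounds and dopamine controls were applied to plated cells for 90 min at 37 degrees C after an overnight attachment at 1500 cells/well. Luminescent read-out followed 30 - 60 minutes at room temperature with DiscoveRx detection reagent.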
Starred values were filed as active, the others as inactive; ? = inconclusive; . = not tested or not shown; ! = not confirmed by another sample.

SMILES | D1 potentiator | ERG Ets-DNA blk | D1 antagonist | D3 antag | D1 ag | DRD3 agonist
Cc1cc(C(C)(C)C)ccc1OCCCCN1CCCC1 | 4 | -9% | -13 | -11 | 30 | -15
COc1ccc(-c2nnc(SCC(=O)Nc3ccc(Cl)cc3)n2C)cc1 | 1 | . | 3 | -57* | -1 | -6
COc1ccc(OCC(O)CN2CCCCCC2)cc1 (stereo unspecified) | -3 | 9% | 1 | -54* | 3 | -15
CC(C)c1ccc(NC(=O)C(c2ccccc2)N2CCC3(CC2)OCCO3)cc1 (stereo unspecified) | 7 | 2% | 4 | 24 | 0 | -5
N#CCCOC1(C#CCN2CCCC2)CCCCC1 | -1 | 10% | 0 | -88* | 8 | 22
CSCCC(NC(=O)c1ccc(Cl)cc1Cl)C(=O)N(C)Cc1nc2ccccc2c(=O)[nH]1 (stereo unspecified) | -5 | 1% | -20 | -51* | 3 | -8
OCCC1CN(Cc2cnc(-c3ccccc3)s2)CCN1C1CCCC1 (stereo unspecified) | -7 | -7% | -11 | -12 | 4 | -3
COc1cc(C(=S)N2CCOCC2)ccc1OS(=O)(=O)c1ccc(NC(C)=O)cc1 | -7 | -4% | -17 | 7 | 12 | 2
Brc1cccc(CNc2nc3ccccc3n2CCN2CCCCC2)c1 | -7 | 0% | -16 | -18 | 8 | -19
O=C(NC1CCCC1)c1ccc(CS(=O)(=O)Cc2ccccc2F)o1 | -1 | -8% | -42* | 6 | 2 | 0
CCOc1ccc(NC2=C(Cl)C(=O)N(Cc3ccccc3)C2=O)cc1 | -8 | . | -30* | -9 | 4 | -7
CCOC(=O)Cn1c(=NC(=O)CSC(C)=O)sc2cc(F)ccc21 | -5 | -11% | 3 | 42 | 6 | 11
O=S(=O)(c1ccc(NC(=S)NCc2ccc(F)cc2)cc1)N1CCOCC1 | -12 | -5% | -49* | -25 | 30* | 14
COC(=O)N/N=C/c1ccc(OCCSc2ccc(Cl)cc2)c(OC)c1 | -3 | -1% | -13 | 85 | 8 | 9
COC(=O)CSc1nc2c(cnn2-c2ccc(F)cc2)c(=O)[nH]1 | -5 | -10% | -33*! | 1 | 1 | 3
O=C(c1ccc(NS(=O)(=O)c2ccccc2)cc1)N1CCN(Cc2ccc3c(c2)OCO3)CC1 | -9 | 4% | -19 | -24 | 3 | -5
Cc1c(C(=O)NCc2ccccc2CN2CCCC2)oc2ccccc12 | -17 | 15% | -43* | -12 | 0 | -22
CCn1c(-c2ccc(-c3ccccc3)cc2)c[nH]c1=S | -2 | -8% | -1 | -12 | 5 | -3
CCCCN(C(=O)c1cc2c(s1)CCCCC2)c1c(N)n(CC(C)C)c(=O)[nH]c1=O | 0 | -1% | -7 | 5 | 3 | 2
CCOC(=O)c1ccc(NC(=O)COc2ccccc2OC)cc1 | . | -5% | . | 25 | . | 2
O=C(Nc1ccon1)c1ccc(OC2CCCC2)cc1 | -9 | 2% | -22 | ? | 10 | -20
CCCNS(=O)(=O)c1cccc(C(=O)OCc2cc(=O)oc3cc(OC)ccc23)c1 | -3 | -7% | 2 | 23 | 12 | -2
OCC(O)C1OC(c2ccccc2)OC(CO)C1O (stereo unspecified) | . | 1% | . | 15 | . | 31*
CC1(C)CCCC(C)(C)N1CC(O)COCCOc1ccc(Br)cc1 (stereo unspecified) | -2 | 3% | -6 | 4 | 39* | 3
O=C(Nc1cc(S(=O)(=O)N2CCOCC2)ccc1N1CCOCC1)c1ccc(Cl)nc1 | 0 | -3% | 5 | -13 | 3 | -13
N=C1SC(CC(=O)Nc2ccccc2[N+](=O)[O-])C(=O)N1c1ccccc1 (stereo unspecified) | -9 | 1% | 8 | -62* | 1 | -15
Cc1ccc(S(=O)(=O)N(C)c2ccc(OCC(=O)OCc3c(C)noc3C)cc2)cc1 | -1 | 1% | -47* | ? | 24 | -2

High-throughput results as filed in PubChem BioAssay.
